Test results reported in PubChem BioAssay (NCATS).
“And” between values parts separate entries of the source, which are not always exact repeats. Equal values may be shown once. Records with an inconclusive call do not appear. The source made the active and inactive calls. Unless noted, calls follow the shape of the dose curve; as a rule, active = well fitted curve in either direction with a large enough effect (not every such curve was filed as active); inconclusive = small, poorly fitted or top-dose-only effect, or another doubt; inactive = flat fitted curve, though single readings scatter.

How the values were obtained:
[1] = AP1 Signaling Pathway (AID 357); settings: ME-180 AP-1-bla reporter, EGF-induced, beta-lactamase ratio, 5 h;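 also: ME-180 reporter cells stimulated with EGF at its EC50 level; % is scaled to controls: 0 for no effect and ±100 for the full control effect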
Outline: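 Cells are seeded overnight, exposed to compound titrations and an EC50 level of EGF for 5 hours at 37 °C, then loaded with CCF4 dye for 2.5 hours. Beta-lactamase activity under the AP-1 element is read as a blue/green ratio.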

[2] = biological target: Cytochrome P450 1A2 (Homo sapiens) (UniProt P05177); assay: p450-cyp1a2 (AID 410; calls by dose curve;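 also: -100% = full effect of reference inhibitor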); settings: recombinant CYP1A2, luciferin-ME demethylation, luminescence; series mostly up to 57 µM
Outline: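 20nM CYP1A2 with 100uM Luciferin-ME (at Km) in 100mM KPO4; compound preincubated 10 min, NADPH regeneration added, 60 min at room temperature. Luciferin quantified by luminescence after detection reagent; normalized to 57 uM furafylline.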

[3] = NFAT Signaling Pathway (AID 444); settings: Jurkat NFAT-bla M1, carbachol, beta-lactamase ratio, 5 h;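 also: carbachol stimulus at about its EC50 of 1 µM final; % is scaled to controls: 0 for no effect and ±100 for the full control effect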
Outline: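 Jurkat cells carrying an NFAT-driven β-lactamase reporter and co-transfected muscarinic M1 receptor were treated with compound plus carbachol (1 uM final, an EC50 level) for 5 h at 37 °C. CCF4 loading followed for 1 h at RT; 460/530 nm ratio gave %activity.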

[4] = Stat Signaling Pathway (AID 446); settings: ME-180 SIE beta-lactamase reporter, IL-6 stimulated, 5 h;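 also: ME-180 cervical cancer cells given 40 pM IL-6 alongside compound; SIE-controlled beta-lactamase reporter measured as 460/530 nm FRET emission ratio; % is scaled to controls: 0 for no effect and ±100 for the full control effect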
Outline: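 ME-180 cells carrying a SIE-driven beta-lactamase reporter are stimulated with 40 pM IL-6 for 5 h at 37C in the presence of compound. The 460/530 nm FRET substrate ratio is read after 2.5 h at RT. Data are normalised to 300 pM IL-6 and to 125 nM JAK inhibitor controls.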

[5] = biological target: Glucocorticoid receptor (Homo sapiens) (UniProt P04150); assay: GR-GFP Redistribution (AID 450;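 active = compounds whose dose series gives a full or clear partial fitted curve of increased nuclear translocation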; also: potency is read from the fitted curve at half-maximal effect); settings: U2OS GR-GFP nuclear translocation, laser cytometry, 2 h
[6] = biological target: Glucocorticoid receptor (Homo sapiens) (UniProt P04150); assay: GR-EFC Redistribution (AID 451; calls by dose curve; also: potency is read from the fitted curve at half-maximal effect); settings: CHO-K1 GR-EFC translocation, beta-gal luminescence, 2 h
Outline: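 CHO-K1 cells stably expressing nuclear-localized β-gal enzyme acceptor and GR fused C-terminally to the enzyme donor fragment; ligand-driven nuclear translocation restores β-gal by complementation. Compounds titrated up to 46 uM final, 2 h at 37 °C; luminescence read.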

[7] = biological target: Mitogen-activated protein kinase 10 (Mus musculus) (UniProt Q61831); assay: JNK3 AlphaScreen Assay (AID 530); settings: JNK3 lysate, c-Jun phosphorylation; series mostly up to 57.1 µM;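 also: kinase came from lysate of stimulated human HepG2 cells; signal reports phosphorylation of biotinylated GST-cJun 1-79 at Ser73 with 10 µM ATP; % is scaled to controls: 0 for no effect and ±100 for the full control effect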
Outline: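 Inhibitors reduce antibody binding to phosphorylated biotin-cJun, lowering AlphaScreen luminescence. Lysates from HepG2 cells pre-activated by IL-1beta plus TNF-alpha supplied JNK3; compounds were titrated.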

[8] = biological target: 3',5'-cyclic-AMP phosphodiesterase 4B (Homo sapiens) (UniProt Q07343); assay: qHTS Assay for Inhibitors of PDE-IV (AID 607; active = well fitted activation curve with a large enough effect in the main read-out, with a control signal flat, not every such curve was filed as active; also: % of control where 0% means no effect); settings: HEK293 ACTOne CNG channel cells, membrane potential fluorescence; series mostly up to 22.9 µM
Outline: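 HEK293 ACTOne cells with CNG channel (1000/well), endogenous PDE4; membrane potential dye, compounds up to 22.9 uM final. Fluorescence Ex 535/Em 590; RO 20-1724 (100 uM final) as reference.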

[9] = biological target: Guanine nucleotide-binding protein G(i) subunit alpha-1 (Homo sapiens) (UniProt P63096); assay: qHTS Assay for Inhibitors of RGS12 GoLoco Motif Activity (Green Fluorophore) (AID 879; active = well fitted curve in the direction sought with a large enough effect; an effect the other way counts as inactive or inconclusive;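 also: 0% = labeled peptide with Gαi1 and full inhibition = labeled peptide alone without protein; negative values mean loss of peptide binding seen as reduced polarization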); settings: Galphai1/FITC-RGS12 GoLoco peptide, fluorescence polarization; series mostly up to 57.1 µM
Outline: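 Fluorescence polarization assay: 50 nM Gαi1 with 10 nM FITC-labeled RGS12 GoLoco peptide in 10 mM Tris pH 7.5, 150 mM NaCl, 0.1 mM GDP, 0.05% NP40, 10 min at room temperature with compound.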

[10] = qHTS Assay for Identification of Small Molecule Agonists for Thrombopoietin (TPO) Signaling Pathway (AID 917; active = well fitted curve in the direction sought with a large enough effect; an effect the other way counts as inactive or inconclusive; also: % is scaled to controls: 0 for no effect and ±100 for the full control effect); settings: TPO signaling pathway reporter cells, agonist qHTS, stimulated with TPO at its EC50; series mostly up to 38.5 µM
Outline: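 Luminescence from a Glycoprotein IIb promoter–driven luciferase reporter served as read-out in murine Ba/F3 cells carrying the human TPO receptor. Cells, deprived of IL-3 overnight, received compounds with 26 pM TPO and were incubated 24 hrs at 37 C.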

[11] = biological target: Pyruvate kinase (Leishmania mexicana) (UniProt Q27686); assay: qHTS Validation Assay for Inhibitors of Leishmania Mexicana Pyruvate Kinase (AID 945; active = well fitted curve in the direction sought with a large enough effect; an effect the other way counts as inactive or inconclusive;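 also: 0% = DMSO only neutral control wells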); settings: purified L. mexicana pyruvate kinase, enzyme activity, E451W mutant enzyme; series mostly up to 57.5 µM
Outline: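 LmPYK E451W 0.2 nM; 0.5 mM PEP, 0.1 mM ADP, 7 mM MgCl2, 50 mM KCl, imidazole pH 7.2, 0.01% Tween 20, 0.05% BSA; 1 h RT; PKLight luminescence; DMSO-normalized.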

[12] = biological target: Pyruvate kinase PKM (Homo sapiens) (UniProt P14618); assay: qHTS Assay for Activators of Human Muscle Pyruvate Kinase (AID 954; active = well fitted curve in the direction sought with a large enough effect, not every such curve was filed as active;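 also: 0% = uninhibited enzyme and -100% = no enzyme or full thiadiazolimine inhibition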); settings: purified human muscle pyruvate kinase, luciferase-coupled luminescence, 1 h; series mostly up to 57.5 µM
Outline: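 Purified human PKM2 (0.1 nM) with 0.5 mM PEP (Km) and 0.1 mM ADP in 50 mM imidazole pH 7.2, KCl, MgCl2, 1 h at room temperature; ATP formed read by coupled luciferase luminescence. Normalized to no-enzyme/110 uM thiadiazolimine inhibition; 0.3 nM enzyme column for activation.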

[13] = biological target: Alpha-galactosidase A (Homo sapiens) (UniProt P06280); assay: Counterscreen for Glucocerebrosidase Inhibitors: qHTS Assay for Human alpha-Galactosidase at pH 4.5 (AID 992; active = well fitted curve in the direction sought with a large enough effect; an effect the other way counts as inactive or inconclusive; also: 0% is about no effect); settings: purified enzyme, fluorogenic substrate; series mostly up to 76.9 µM
Outline: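 Human enzyme (2 nM) with 80 uM 4-methylumbelliferyl alpha-D-galactopyranoside in 50 mM citric acid, 0.005% Tween-20, pH 4.5, 20 min at room temperature. Compounds 0.7 nM–77 uM; fluorescence Ex 365/Em 440 after pH 10 stop; AC50 from Hill fits.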

[14] = biological target: alpha-glucosidase (Oryza sativa, rice) (UniProt Q653V4); assay: Counterscreen for Glucocerebrosidase Inhibitors: qHTS Assay for Rice alpha-Glucosidase at pH 5.0 (AID 997; active = well fitted curve in the direction sought with a large enough effect; an effect the other way counts as inactive or inconclusive;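 also: 0% = full activity with enzyme and -100% = basal without enzyme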); settings: rice alpha-glucosidase enzyme activity; series mostly up to 76.9 µM
Outline: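 Rice alpha-glucosidase (4 nM final) with 400 uM 4-methylumbelliferyl-alpha-D-glucopyranoside in citrate buffer pH 5.0, 20 min at room temperature, stopped at pH 10; fluorescence 365/440 nm, compounds 0.7 nM–77 uM, AC50 from Hill fits.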

[15] = qHTS Assay for Lipid Storage Modulators (AID 1519; calls by dose curve); settings: Drosophila S3 cells, BODIPY lipid droplet/cell ratio, laser cytometry, cells loaded with oleic acid; for activity change, negative = inhibition: at 25.7 µM (top of the series)
Outline: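 Cells seeded at 5,000 per well were treated with compounds over a concentration series and loaded with oleic acid (400 uM, as added). Lipid droplet fluorescence (488 nm excitation, 500-530 nm channel) was read by laser-scanning cytometry and normalized to 20 uM Triacsin C.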

[16] = biological target: Ubiquitin carboxyl-terminal hydrolase 1 (Homo sapiens) (UniProt O94782); assay: Inhibitors of USP1/UAF1: Pilot qHTS (AID 504865; active = well fitted curve in the direction sought with a large enough effect; an effect the other way counts as inactive or inconclusive;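 also: rhodamine fluorescence freed from ubiquitin-rhodamine substrate followed over time; top concentration of the series differs between compounds; % is scaled to controls: 0 for no effect and ±100 for the full control effect; nearly all actives have a fitted effect of over 35% in size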); settings: purified USP1/UAF1, Ub-rhodamine cleavage fluorescence; series mostly up to 54.9 µM
Outline: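 In 50mM HEPES pH 7.8 containing 0.5mM EDTA, 1mM TCEP, 0.1 mg/ml BSA and 0.01% Tween-20, 1nM USP1/UAF1 is exposed to compound for 15 min, then Ub-Rho (150nM final) is added and fluorescence is read over time.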

[17] = biological target: Cytochrome P450 2D6 (Homo sapiens) (UniProt P10635); assay: qHTS Assay for Inhibitors and Substrates of Cytochrome P450 2D6 (AID 891; active = well fitted curve in the direction sought with a large enough effect; an effect the other way counts as inactive or inconclusive; also: nearly all actives have a fitted effect of over 60% in size; also: potency is read from the fitted curve at half-maximal effect); settings: recombinant CYP2D6, luciferin-ME EGE luminescence; series mostly up to 57.1 µM
Outline: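 Human CYP2D6 (5 nM) with 30 uM Luciferin-ME EGE (at Km) in 100 mM KPO4, compound preincubated 10 min, then NADPH regeneration system for 60 min at room temperature. Luciferin read by luminescence; normalized to 1.43 uM quinidine.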

[18] = biological target: Cytochrome P450 3A4 (Homo sapiens) (UniProt P08684); assay: qHTS Assay for Activators of Cytochrome P450 3A4 (AID 885; active = well fitted curve in the direction sought with a large enough effect; an effect the other way counts as inactive or inconclusive; also: nearly all actives have a fitted effect of over 65% in size); settings: recombinant CYP3A4, Luciferin-PPXE luminescence, 60 min; series mostly up to 57.1 µM
Outline: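 Human CYP3A4 (20 nM) with Luciferin-PPXE at 25 uM (its KM) in 200 mM KPO4; 10 min compound preincubation, then NADPH regeneration and 60 min reaction at RT. Luciferin read by luminescence; normalized to 57 uM ketoconazole full inhibition.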

[19] = measured here: cell count channel max response
[20] = measured here: lipid channel max response

Chain of 3',5'-cyclic-AMP phosphodiesterase 4B (Homo sapiens) (Q07343 whole entry, looked up): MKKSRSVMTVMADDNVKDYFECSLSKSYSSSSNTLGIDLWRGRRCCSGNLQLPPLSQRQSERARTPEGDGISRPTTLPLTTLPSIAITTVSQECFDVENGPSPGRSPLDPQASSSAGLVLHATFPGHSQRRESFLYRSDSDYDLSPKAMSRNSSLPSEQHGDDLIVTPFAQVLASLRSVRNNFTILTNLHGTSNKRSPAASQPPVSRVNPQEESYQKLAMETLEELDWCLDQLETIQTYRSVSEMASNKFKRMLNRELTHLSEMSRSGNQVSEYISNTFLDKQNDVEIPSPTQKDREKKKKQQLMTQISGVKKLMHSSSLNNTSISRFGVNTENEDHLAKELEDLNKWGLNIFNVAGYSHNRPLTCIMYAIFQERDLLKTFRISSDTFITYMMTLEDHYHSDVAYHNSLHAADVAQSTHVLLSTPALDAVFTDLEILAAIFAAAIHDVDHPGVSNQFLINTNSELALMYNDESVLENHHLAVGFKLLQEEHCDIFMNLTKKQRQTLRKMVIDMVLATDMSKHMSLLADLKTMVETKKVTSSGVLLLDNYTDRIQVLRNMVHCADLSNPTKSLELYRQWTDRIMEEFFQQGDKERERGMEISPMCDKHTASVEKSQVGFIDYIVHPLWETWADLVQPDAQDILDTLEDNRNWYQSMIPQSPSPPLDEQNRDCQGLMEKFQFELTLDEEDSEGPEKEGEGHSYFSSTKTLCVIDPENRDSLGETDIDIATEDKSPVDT
Chain of Pyruvate kinase (Leishmania mexicana) (Q27686 2-499 E452W): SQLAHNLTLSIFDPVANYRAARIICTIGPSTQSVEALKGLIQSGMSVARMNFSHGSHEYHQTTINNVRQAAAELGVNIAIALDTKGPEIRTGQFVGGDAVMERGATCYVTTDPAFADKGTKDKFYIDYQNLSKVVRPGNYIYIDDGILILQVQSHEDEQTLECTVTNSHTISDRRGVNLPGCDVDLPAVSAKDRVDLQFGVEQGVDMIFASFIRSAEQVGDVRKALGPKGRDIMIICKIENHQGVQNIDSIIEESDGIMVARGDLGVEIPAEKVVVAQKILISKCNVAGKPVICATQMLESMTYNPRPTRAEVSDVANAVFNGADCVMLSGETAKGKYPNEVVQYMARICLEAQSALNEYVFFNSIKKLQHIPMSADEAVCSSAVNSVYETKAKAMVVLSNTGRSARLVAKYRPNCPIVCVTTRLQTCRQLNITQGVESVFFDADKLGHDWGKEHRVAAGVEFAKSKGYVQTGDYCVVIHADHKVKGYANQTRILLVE
Chain of Cytochrome P450 2D6 (Homo sapiens) (P10635 whole entry, looked up): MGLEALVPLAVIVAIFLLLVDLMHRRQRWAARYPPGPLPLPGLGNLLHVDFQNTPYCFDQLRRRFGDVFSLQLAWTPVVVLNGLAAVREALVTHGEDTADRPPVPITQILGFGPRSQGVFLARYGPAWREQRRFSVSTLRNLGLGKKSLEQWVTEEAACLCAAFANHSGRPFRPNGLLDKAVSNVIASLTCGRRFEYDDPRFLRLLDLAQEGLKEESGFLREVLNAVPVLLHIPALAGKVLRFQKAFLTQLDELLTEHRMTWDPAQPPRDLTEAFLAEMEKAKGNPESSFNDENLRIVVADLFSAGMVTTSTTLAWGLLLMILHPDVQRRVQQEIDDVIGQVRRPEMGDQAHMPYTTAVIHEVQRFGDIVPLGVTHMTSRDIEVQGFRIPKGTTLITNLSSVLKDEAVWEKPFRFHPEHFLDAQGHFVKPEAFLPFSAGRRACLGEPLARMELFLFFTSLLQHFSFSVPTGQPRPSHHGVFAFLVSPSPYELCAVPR
Chain of Glucocorticoid receptor (Homo sapiens) (P04150 whole entry, looked up, the tested form may be a part): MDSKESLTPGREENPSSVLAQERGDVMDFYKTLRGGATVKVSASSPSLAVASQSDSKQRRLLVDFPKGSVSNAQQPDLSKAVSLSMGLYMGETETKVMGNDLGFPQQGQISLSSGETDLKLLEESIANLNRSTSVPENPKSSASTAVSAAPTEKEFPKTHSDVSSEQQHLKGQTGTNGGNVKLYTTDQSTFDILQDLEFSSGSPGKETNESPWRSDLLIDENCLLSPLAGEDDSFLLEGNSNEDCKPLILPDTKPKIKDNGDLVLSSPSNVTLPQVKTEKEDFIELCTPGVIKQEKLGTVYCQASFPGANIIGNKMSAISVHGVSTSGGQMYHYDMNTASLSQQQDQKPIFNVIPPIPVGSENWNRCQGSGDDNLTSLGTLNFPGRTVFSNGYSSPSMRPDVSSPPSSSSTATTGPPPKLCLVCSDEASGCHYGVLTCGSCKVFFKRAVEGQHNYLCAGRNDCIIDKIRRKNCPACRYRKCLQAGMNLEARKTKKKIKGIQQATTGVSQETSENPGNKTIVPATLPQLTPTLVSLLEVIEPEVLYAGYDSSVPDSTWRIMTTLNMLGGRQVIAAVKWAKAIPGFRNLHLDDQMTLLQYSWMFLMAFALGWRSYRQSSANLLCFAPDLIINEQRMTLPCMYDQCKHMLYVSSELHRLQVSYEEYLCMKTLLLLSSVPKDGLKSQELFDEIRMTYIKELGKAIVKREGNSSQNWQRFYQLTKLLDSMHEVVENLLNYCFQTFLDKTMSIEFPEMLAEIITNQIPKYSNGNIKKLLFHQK
Chain of Guanine nucleotide-binding protein G(i) subunit alpha-1 (Homo sapiens) (P63096 whole entry, looked up): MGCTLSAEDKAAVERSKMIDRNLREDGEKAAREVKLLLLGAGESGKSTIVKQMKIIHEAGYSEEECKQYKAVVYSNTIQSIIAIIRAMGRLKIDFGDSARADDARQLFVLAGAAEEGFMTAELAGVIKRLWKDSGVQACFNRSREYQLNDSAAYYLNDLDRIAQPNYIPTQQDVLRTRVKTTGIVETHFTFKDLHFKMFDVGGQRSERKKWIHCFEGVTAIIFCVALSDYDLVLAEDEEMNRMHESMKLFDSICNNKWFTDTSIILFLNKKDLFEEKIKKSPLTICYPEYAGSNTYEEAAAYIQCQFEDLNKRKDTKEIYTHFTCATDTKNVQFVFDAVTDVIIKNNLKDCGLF
Chain of Pyruvate kinase PKM (Homo sapiens) (P14618 whole entry, looked up): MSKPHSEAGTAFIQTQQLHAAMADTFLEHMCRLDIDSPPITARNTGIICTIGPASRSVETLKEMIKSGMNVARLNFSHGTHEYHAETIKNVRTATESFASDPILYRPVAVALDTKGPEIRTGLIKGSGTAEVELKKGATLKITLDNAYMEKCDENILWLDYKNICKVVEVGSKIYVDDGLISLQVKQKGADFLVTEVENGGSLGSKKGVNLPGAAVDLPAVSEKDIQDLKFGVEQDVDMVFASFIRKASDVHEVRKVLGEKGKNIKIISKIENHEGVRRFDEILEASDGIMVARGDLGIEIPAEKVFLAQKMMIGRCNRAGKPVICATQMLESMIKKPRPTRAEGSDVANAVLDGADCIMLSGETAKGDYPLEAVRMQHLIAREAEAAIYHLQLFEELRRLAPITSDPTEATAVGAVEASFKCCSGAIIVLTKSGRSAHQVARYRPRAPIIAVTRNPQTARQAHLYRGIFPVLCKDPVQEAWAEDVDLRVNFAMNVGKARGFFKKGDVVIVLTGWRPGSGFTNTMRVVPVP
Chain of Cytochrome P450 1A2 (Homo sapiens) (P05177 whole entry, looked up): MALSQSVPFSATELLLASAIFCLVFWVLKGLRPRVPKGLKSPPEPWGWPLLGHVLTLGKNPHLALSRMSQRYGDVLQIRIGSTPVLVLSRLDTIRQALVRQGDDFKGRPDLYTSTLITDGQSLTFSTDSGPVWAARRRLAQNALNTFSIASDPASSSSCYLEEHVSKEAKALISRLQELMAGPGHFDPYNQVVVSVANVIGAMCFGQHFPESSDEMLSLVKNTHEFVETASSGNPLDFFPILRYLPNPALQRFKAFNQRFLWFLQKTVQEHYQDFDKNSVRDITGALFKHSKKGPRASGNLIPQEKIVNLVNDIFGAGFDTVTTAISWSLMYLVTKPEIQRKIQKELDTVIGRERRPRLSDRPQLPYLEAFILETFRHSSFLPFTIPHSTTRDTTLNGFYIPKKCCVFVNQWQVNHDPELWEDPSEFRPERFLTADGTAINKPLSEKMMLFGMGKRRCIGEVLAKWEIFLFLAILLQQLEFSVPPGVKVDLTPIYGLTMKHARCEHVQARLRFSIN
Chain of Alpha-galactosidase A (Homo sapiens) (P06280 whole entry, looked up): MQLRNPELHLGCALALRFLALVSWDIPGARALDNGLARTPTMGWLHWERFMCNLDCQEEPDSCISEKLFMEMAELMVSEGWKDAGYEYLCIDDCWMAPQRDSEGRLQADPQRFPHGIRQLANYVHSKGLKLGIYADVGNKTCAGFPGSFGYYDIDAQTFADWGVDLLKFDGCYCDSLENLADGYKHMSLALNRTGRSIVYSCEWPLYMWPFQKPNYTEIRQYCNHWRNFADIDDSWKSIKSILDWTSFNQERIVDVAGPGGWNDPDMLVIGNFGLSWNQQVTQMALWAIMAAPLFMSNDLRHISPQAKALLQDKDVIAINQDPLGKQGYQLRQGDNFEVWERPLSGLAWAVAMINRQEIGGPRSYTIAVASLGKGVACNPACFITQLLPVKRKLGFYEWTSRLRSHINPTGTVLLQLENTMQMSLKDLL
Chain of Cytochrome P450 3A4 (Homo sapiens) (P08684 whole entry, looked up): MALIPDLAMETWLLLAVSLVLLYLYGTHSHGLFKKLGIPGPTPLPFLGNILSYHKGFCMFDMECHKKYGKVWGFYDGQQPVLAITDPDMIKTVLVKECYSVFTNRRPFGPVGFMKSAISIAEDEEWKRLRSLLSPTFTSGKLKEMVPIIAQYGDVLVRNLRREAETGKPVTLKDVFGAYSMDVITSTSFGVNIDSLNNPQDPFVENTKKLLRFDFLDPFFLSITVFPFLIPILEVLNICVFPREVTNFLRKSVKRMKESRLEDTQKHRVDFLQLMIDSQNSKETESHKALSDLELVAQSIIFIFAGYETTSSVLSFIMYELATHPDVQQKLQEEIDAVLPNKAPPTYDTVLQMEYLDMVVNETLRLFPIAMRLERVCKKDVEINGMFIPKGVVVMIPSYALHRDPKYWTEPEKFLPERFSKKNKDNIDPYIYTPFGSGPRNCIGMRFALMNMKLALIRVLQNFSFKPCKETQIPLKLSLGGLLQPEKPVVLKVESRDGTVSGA

CC(C)(Oc1ccc([C@@H]2CC2(Cl)Cl)cc1)C(=O)O
inactive: activity change, negative = inhibition ([1]; at 17.2 µM (top of the series)) -1.19% | activity change, negative = inhibition ([1]; at 38 µM (top of the series)) -10.2% | Potency [2] | activity change, negative = inhibition ([3]; at 17.2 µM (top of the series)) -16.8% | activity change, negative = inhibition ([3]; at 38 µM (top of the series)) -7.66% | activity, negative = inhibition ([4]; at 7.69 µM (top of the series) unless noted) -2.06% [at 17.2 µM] | Potency [5] > 46 µM and > 20.6 µM | Potency [6] > 46 µM and > 20.6 µM | Potency [7] | Potency [8] | Potency [9] | outcome [10] | outcome [11] | outcome [12] | outcome [13] | outcome [14] | activity change, negative = inhibition [15] -0.371% | Potency [16]
-15.2%: max response [15, 20]
-16.1%: max response [15, 19]

CC(=O)[C@@H]1CC[C@@H]2[C@@H]3CCC4=CC(=O)CC[C@@]4(C)[C@H]3CC[C@]21C
-9.33%: max response [15, 19]
inactive: activity change, negative = inhibition ([1]; at 17.2 µM (top of the series)) 2.95% | activity change, negative = inhibition ([1]; at 38 µM (top of the series)) 10.7% | Potency [2] | activity change, negative = inhibition ([3]; at 17.2 µM (top of the series)) -20.4% | activity change, negative = inhibition ([3]; at 38 µM (top of the series)) -21.5% | activity, negative = inhibition ([4]; at 17.2 µM (top of the series)) -0.332% | activity, negative = inhibition ([4]; at 38 µM (top of the series)) 9.04% | Potency [7] | Potency [8] | Potency [17] | activity change, negative = inhibition [15] -4.74%
-17.9%: max response [15, 20]

O[C@@](CCN1CCCCC1)(c1ccccc1)C1CCCCC1
-19.7%: max response [15, 20]
-17.3%: max response [15, 19]
active: activity change, negative = inhibition ([3]; at 17.2 µM (top of the series)) -51.7% | activity change, negative = inhibition ([3]; at 38 µM (top of the series)) -75.1% | Potency [17] 5.01 µM and 1.26 µM
inactive: activity change, negative = inhibition ([1]; at 17.2 µM (top of the series)) 7.19% | activity change, negative = inhibition ([1]; at 38 µM (top of the series)) 17.8% | Potency [2] | activity, negative = inhibition ([4]; at 17.2 µM (top of the series)) -9.32% | activity, negative = inhibition ([4]; at 38 µM (top of the series)) 15.1% | Potency [7] | Potency [9] | Potency [18] | outcome [10] | outcome [11] | outcome [12] | outcome [13] | outcome [14] | activity change, negative = inhibition [15] -1.35%

N[C@H](C(=O)N[C@@H]1C(=O)N2C(C(=O)O)=C(Cl)CS[C@@H]12)c1ccccc1
-3.03% and 9.1%: max response [15, 20]
inactive: activity change, negative = inhibition ([1]; at 17.2 µM (top of the series)) 6.26% and -9.38% | activity change, negative = inhibition ([1]; at 38 µM (top of the series)) -4.53% | Potency [2] | activity change, negative = inhibition ([3]; at 17.2 µM (top of the series)) -10.5% and 0.734% | activity change, negative = inhibition ([3]; at 38 µM (top of the series)) 5.52% | activity, negative = inhibition ([4]; at 17.2 µM (top of the series)) -10.4% and 2.37% | activity, negative = inhibition ([4]; at 38 µM (top of the series)) 22.7% | Potency [5] > 46 µM and > 20.6 µM | Potency [6] > 46 µM and > 20.6 µM | Potency [7] | Potency [8] | Potency [9] | Potency [18] | outcome [10] | outcome [11] | outcome [12] | outcome [13] | outcome [14] | activity change, negative = inhibition [15] -0.721% and -1.78% | Potency [16]
-2.76% and 11.1%: max response [15, 19]

CN(Cc1cnc2nc(N)nc(N)c2n1)c1ccc(C(=O)N[C@H](CCC(=O)O)C(=O)O)cc1
-2.14%: max response [15, 20]
inactive: activity change, negative = inhibition ([1]; at 17.2 µM (top of the series)) 13.9% | activity change, negative = inhibition ([1]; at 38 µM (top of the series)) 2.91% and 5.9% | Potency [2] | activity change, negative = inhibition ([3]; at 17.2 µM (top of the series)) -38.1% | activity change, negative = inhibition ([3]; at 38 µM (top of the series)) -4.84% and 12.6% | activity, negative = inhibition ([4]; at 17.2 µM (top of the series)) 8.48% | activity, negative = inhibition ([4]; at 38 µM (top of the series)) -1.61% and 15.7% | Potency [7] | Potency [8] | activity change, negative = inhibition [15] 0.922%
-1.52%: max response [15, 19]
